# Several values for one entry are separate records, joined by “and”; a condition that tells them apart may be missing. Equal entries are not always repeated. About 83,000 compounds went through this panel and 20% of them were active in at least one assay; those are over-represented in the sample as a whole.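 For each line, cells grew in 96-well plates with the test compound present at a single concentration for 48 hours.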 A number with no mark means an inactive call. Activity calls are given as the source filed them. Rule for the calls: active = growth percent below 10; inactive = the rest.
# Experiments:
# Experiment in all cases: NCI-60 one-dose screen, 48 h (100 = growth as untreated, 0 = no growth, -100 = all killed)
# [1] = test system: NCI-H23 lung
# [2] = test system: NCI-H226 lung; settings: 10 µM unless noted
# [3] = test system: NCI-H322M lung
# [4] = test system: HOP-62 NSCLC
# [5] = test system: NCI-H460 lung
# [6] = test system: HOP-92 NSCLC
# [7] = test system: NCI-H522 lung
# [8] = test system: A549/ATCC NSCLC
# [9] = test system: 786-0 renal
# [10] = test system: COLO 205 colon
# [11] = test system: DU-145 prostate
# [12] = test system: K-562 leukemia
# [13] = test system: MALME-3M melanoma
# [14] = test system: MDA-MB-231 breast
# [15] = test system: RXF 393 renal
# [16] = test system: SF-268 CNS
# [17] = test system: SF-295 CNS
# [18] = test system: SF-539 CNS
# [19] = test system: UACC-257 melanoma
# [20] = test system: M14 melanoma; settings: 10 µM unless noted
smiles,measurement,setting,value
O=[N+]([O-])c1cc(Cl)c(Cl)c([N+](=O)[O-])c1Cl,growth,[1]; 10 µM unless noted,85.6%
same,growth,[2],81.4%
same,growth,[3]; 10 µM unless noted,123%
same,growth,[4]; 10 µM unless noted,119%
same,growth,[5]; 10 µM unless noted,99.7%
same,growth,[6]; 10 µM unless noted,74.9%
same,growth,[7]; 10 µM unless noted,-86.7% (active)
same,growth,[8]; 10 µM unless noted,92.5%
same,growth,[9]; 10 µM unless noted,114%
same,growth,[10]; 10 µM unless noted,-23.8% (active)
same,growth,[11]; 10 µM unless noted,85.4%
same,growth,[12]; 10 µM unless noted,7.08% (active)
same,growth,[13]; 10 µM unless noted,-26% (active)
same,growth,[14]; 10 µM unless noted,91.8%
same,growth,[15]; 10 µM unless noted,55.5%
same,growth,[16]; 10 µM unless noted,84.2%
same,growth,[17]; 10 µM unless noted,134%
same,growth,[18]; 10 µM unless noted,103%
same,growth,[19]; 10 µM unless noted,16.1%
same,growth,[20],3.65% (active)
Cc1cc(N(CCCl)CCCl)ccc1C=Nc1ccc(-c2csc(-c3ccccc3)n2)cc1,growth,[1]; 10 µM unless noted,66.6%
same,growth,[2],58.5%
same,growth,[3]; 10 µM unless noted,117%
same,growth,[4]; 10 µM unless noted,79.3%
same,growth,[5]; 10 µM unless noted,33.1%
same,growth,[6]; 10 µM unless noted,59.4%
same,growth,[7]; 10 µM unless noted,102%
same,growth,[8]; 10 µM unless noted,67.2%
same,growth,[9]; 10 µM unless noted,59.2%
same,growth,[10]; 10 µM unless noted,88.9%
same,growth,[11]; 10 µM unless noted,68.3%
same,growth,[12]; 10 µM unless noted,80.4%
same,growth,[13]; 10 µM unless noted,115%
same,growth,[14]; 10 µM unless noted,90.3%
same,growth,[15]; 10 µM unless noted,90.1%
same,growth,[16]; 10 µM unless noted,66.7%
same,growth,[17]; 10 µM unless noted,66.2%
same,growth,[18]; 10 µM unless noted,74.4%
same,growth,[19]; 10 µM unless noted,86.5%
same,growth,[20],92.6%
O=C(O)CCCc1ccc(N(CCCl)CCCl)cc1,growth,[1]; 10 µM,102% and 79.4%
same,growth,[1]; 75 µM,23.1%
same,growth,[3]; 10 µM,98.7% and 112%
same,growth,[3]; 75 µM,91.9%
same,growth,[4]; 10 µM,90.1% and 91.6%
same,growth,[4]; 75 µM,35%
same,growth,[5]; 10 µM,86.6% and 54.5%
same,growth,[5]; 75 µM,21%
same,growth,[6]; 10 µM,95.3% and 40.2%
same,growth,[6]; 75 µM,14.6%
same,growth,[7]; 10 µM,87.2% and 59.6%
same,growth,[7]; 75 µM,0.62% (active)
same,growth,[8]; 10 µM,89.2%
same,growth,[8]; 75 µM,46.1%
same,growth,[9]; 10 µM,98.4% and 86.1%
same,growth,[9]; 75 µM,9.49% (active)
same,growth,[10]; 10 µM,104% and 105%
same,growth,[10]; 75 µM,66.2%
same,growth,[11]; 10 µM,111% and 98.7%
same,growth,[11]; 75 µM,-5.07% (active)
same,growth,[12]; 10 µM,103% and 58.3%
same,growth,[12]; 75 µM,31.8%
same,growth,[13]; 10 µM,98.7% and 88.9%
same,growth,[13]; 75 µM,43%
same,growth,[14]; 10 µM,99.4% and 104%
same,growth,[14]; 75 µM,93.5%
same,growth,[15]; 10 µM,106% and 87.8%
same,growth,[15]; 75 µM,12%
same,growth,[16]; 10 µM,87.6% and 69.9%
same,growth,[16]; 75 µM,34%
same,growth,[17]; 10 µM,100% and 78.8%
same,growth,[17]; 75 µM,13.4%
same,growth,[18]; 10 µM,87.8% and 72.3%
same,growth,[18]; 75 µM,-40.7% (active)
same,growth,[19]; 10 µM,104% and 73.4%
same,growth,[19]; 75 µM,28.9%
same,growth,[20],93.3% and 97.1%
O=C(Cc1ccccc1)c1ccccc1,growth,[1]; 10 µM unless noted,94.5%
same,growth,[2],102%
same,growth,[3]; 10 µM unless noted,103%
same,growth,[4]; 10 µM unless noted,98.5%
same,growth,[5]; 10 µM unless noted,98.9%
same,growth,[6]; 10 µM unless noted,88.1%
same,growth,[7]; 10 µM unless noted,103%
same,growth,[8]; 10 µM unless noted,107%
same,growth,[9]; 10 µM unless noted,102%
same,growth,[10]; 10 µM unless noted,102%
same,growth,[11]; 10 µM unless noted,105%
same,growth,[12]; 10 µM unless noted,104%
same,growth,[13]; 10 µM unless noted,98.7%
same,growth,[14]; 10 µM unless noted,110%
same,growth,[15]; 10 µM unless noted,103%
same,growth,[16]; 10 µM unless noted,103%
same,growth,[17]; 10 µM unless noted,112%
same,growth,[18]; 10 µM unless noted,98.8%
same,growth,[19]; 10 µM unless noted,98%
same,growth,[20],107%
Cc1c(C)c(N)c(C)c(C)c1N,growth,[1]; 10 µM unless noted,79.2%
same,growth,[2],98.5%
same,growth,[3]; 10 µM unless noted,87.6%
same,growth,[4]; 10 µM unless noted,90.6%
same,growth,[5]; 10 µM unless noted,39.8%
same,growth,[6]; 10 µM unless noted,97.5%
same,growth,[7]; 10 µM unless noted,40.8%
same,growth,[8]; 10 µM unless noted,79.6%
same,growth,[9]; 10 µM unless noted,107%
same,growth,[10]; 10 µM unless noted,91.9%
same,growth,[11]; 10 µM unless noted,6.41% (active)
same,growth,[12]; 10 µM unless noted,97.8%
same,growth,[13]; 10 µM unless noted,93.2%
same,growth,[14]; 10 µM unless noted,83.2%
same,growth,[15]; 10 µM unless noted,84.1%
same,growth,[16]; 10 µM unless noted,91.5%
same,growth,[17]; 10 µM unless noted,85.4%
same,growth,[18]; 10 µM unless noted,108%
same,growth,[19]; 10 µM unless noted,92.9%
same,growth,[20],98.7%
COc1ccc(CN)cc1OC,growth,[1]; 10 µM unless noted,101% and 104%
same,growth,[2],113% and 105%
same,growth,[3]; 10 µM unless noted,135% and 96.9%
same,growth,[4]; 10 µM unless noted,107% and 101%
same,growth,[5]; 10 µM unless noted,124% and 102%
same,growth,[6]; 10 µM unless noted,108%
same,growth,[7]; 10 µM unless noted,107% and 98.5%
same,growth,[8]; 10 µM unless noted,108% and 102%
same,growth,[9]; 10 µM unless noted,105% and 101%
same,growth,[10]; 10 µM unless noted,122% and 109%
same,growth,[11]; 10 µM unless noted,111% and 106%
same,growth,[12]; 10 µM unless noted,131%
same,growth,[13]; 10 µM unless noted,96.8%
same,growth,[14]; 10 µM unless noted,109% and 107%
same,growth,[15]; 10 µM unless noted,126%
same,growth,[16]; 10 µM unless noted,108% and 98.9%
same,growth,[17]; 10 µM unless noted,104%
same,growth,[18]; 10 µM unless noted,105% and 99.3%
same,growth,[19]; 10 µM unless noted,106% and 101%
same,growth,[20],110% and 98.7%

# From PubChem BioAssay (NCI)
